Consider one compound from PubChem BioAssay AID2284129 (EPA ToxCast).

Activity calls are given as the source filed them. How the source made its calls: active means hit-call score of the fitted dose curve at least 0.9, where 1 is the maximum; inactive means score below 0.9.

In this test the target is human Cyclooxygenase COX2, PTGS2 (gene 5743) (UniProt P35354). The test is described as follows: ERF_FR_ENZ_hPTGS2: Eurofins (ERF) Enzymatic LeadHunter Assay for human Cyclooxygenase COX2, conducted at France lab site. As to the method: ERF_FR_ENZ_hPTGS2 is a biochemical, single-readout assay that uses extracted gene-proteins in a cell-free assay. Measurements were taken 0.083 hour after chemical dosing in a 96-well plate. See COX2 Human Cyclooxygenase Enzymatic Assay, Cerep.ERF_FR_ENZ_hPTGS2 is an assay component calculated from the ERF_FR_ENZ_hPTGS2 assay. It is designed to measure enzyme activity using a type of enzyme reporter as detected by fluorescence intensity with fluorimetry technology.Data from the assay component ERF_FR_ENZ_hPTGS2 was analyzed at the assay endpoint, ERF_FR_ENZ_hPTGS2, in the positive analysis fitting direction relative to DMSO as the negative control and baseline of activity. Using a type of enzyme reporter, loss-of-signal activity can be used to understand changes in binding as they relate to gene PTGS2. To generalize the intended target to other relatable targets, this assay endpoint is annotated to the stress response intended target family, where the subfamily is cyclooxygenase.
Sequence of human Cyclooxygenase COX2, PTGS2 (gene 5743) (P35354 whole entry, looked up): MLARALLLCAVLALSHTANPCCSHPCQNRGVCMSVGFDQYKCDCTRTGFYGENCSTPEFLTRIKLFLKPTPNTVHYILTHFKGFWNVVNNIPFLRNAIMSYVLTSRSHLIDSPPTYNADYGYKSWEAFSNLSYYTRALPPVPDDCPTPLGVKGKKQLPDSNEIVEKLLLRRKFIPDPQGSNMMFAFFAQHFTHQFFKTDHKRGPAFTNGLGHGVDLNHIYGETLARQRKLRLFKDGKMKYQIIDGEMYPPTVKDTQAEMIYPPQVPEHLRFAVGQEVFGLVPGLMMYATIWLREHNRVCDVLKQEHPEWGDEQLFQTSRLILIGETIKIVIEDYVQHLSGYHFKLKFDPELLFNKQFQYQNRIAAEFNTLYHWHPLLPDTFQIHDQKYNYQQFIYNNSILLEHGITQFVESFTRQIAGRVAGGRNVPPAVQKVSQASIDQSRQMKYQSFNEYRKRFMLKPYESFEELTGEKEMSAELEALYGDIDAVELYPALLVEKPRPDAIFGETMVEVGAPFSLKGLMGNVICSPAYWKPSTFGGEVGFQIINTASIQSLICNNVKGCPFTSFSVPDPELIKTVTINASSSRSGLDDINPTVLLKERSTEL
Human cells are incubated for 5 minutes at room temprature with Arachidonic acid (1.2uM) + ADHP (25 uM) as sunstrate and ns-398 as control inhibitor. Test Sample Requirements: Minimum for 1) Screen: 60 ul of 10 mM stock -OR- 1 mg (pre-weighed) for 10 uM final testing. 2) Dose Response: 90 ul of 10 mM stock -OR- 1 mg (pre-weighed) for a top concentration at 10 uM.
Take `COc1cc(CCC(=O)CC(=O)CCc2ccc(O)c(OC)c2)ccc1O`: the AC50 – broadly, the concentration at which the activity in the assay is half-maximal – was 274 nM (active).
